# Rows were chosen to be rich in hits. Some 8% of all compounds tested hit in one or more screens of this group.
# SW480 rerep: A quantitative high throughput screen for small molecules that induce DNA re-replication in SW480 colon adenocarcinoma cells. SW480 DNA re-replication, Hoechst DNA content imaging, 48 h. 340,000 tested, 1.8% active. AID 624297, 2012. Potency, µM (series often up to 46.1 µM), without a hit: at the top dose re-replication activation, most hits filed as activators; note: % of control where 0% means no effect; nearly all actives have a fitted effect of over 55% in size
#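 Quantitative HTS format with DMSO vehicle controls; 48 hr drug incubation at 37 C, then 40 min Hoechst staining and scanning imager measurement at 405 nm excitation.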
# KB-3-1 cytotox: qHTS assay for MDR1-selective chemotherapeutics: Primary screen using the parental adenocarcinoma cell KB-3-1; KB-3-1 viability, CellTiter-Glo ATP luminescence, 72 h; Potency, µM (doses to about 46.1 µM), hits mostly cytotoxic; 400,000 tested, 1.4% active; note: % is set by controls: 0 for no effect and ±100 for the full control effect; nearly all actives have a fitted effect of over 60% in size
#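 Viability of parental KB-3-1 cells, measured by CellTiter-Glo luminescence, followed a 72 h incubation at 37 °C with pinned compounds in phenol-red-free DMEM containing 10% FBS.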
# HT1080 IDH1KD tx: qHTS for induction of synthetic lethality in tumor cells producing 2HG: qHTS for the HT-1080-IDH1KD cell line | HT-1080 IDH1 knockdown viability, ATP luminescence, 48 h | Potency, µM (doses to about 46.1 µM), without a hit: top-dose activity, negative = toxicity, hits mostly cytotoxic | 360,000 tested, 2% active;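 note: 0% = DMSO wells and -100% = cell-free medium wells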
#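 Using the IDH1-knockdown HT-1080 line run in the same batch and compound series as the NT line, viability after 48 h at 37 °C was determined by CellTiter-Glo luminescence and expressed as % activity.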
# KB-V1 cytotox: qHTS assay for MDR1-selective chemotherapeutics: Primary screen using the drug-selected MDR subline cells KB-V1; KB-V1 MDR cells viability, CellTiter-Glo, 72 h; 400,000 tested, 3.4% active; Potency, µM (titrated, usually from 46.1 µM), hits mostly cytotoxic; AID 1347076, 2019; note: % is set by controls: 0 for no effect and ±100 for the full control effect; nearly all actives have a fitted effect of over 60% in size
#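 KB-V1, DMEM (no phenol red) + 10% FBS; cpd pin-transferred, titration series; 72 h, 37 degrees C; CellTiter-Glo, luminescence. Data normalized, curve-fit.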
# MCF10A rerep: A quantitative high throughput screen for small molecules that induce DNA re-replication in MCF 10a normal breast cells; Potency, µM (series often up to 46.1 µM), without a hit: at the highest dose activity, positive = re-replication, usual class: activators; 350,000 tested, 2.9% active; MCF 10A DNA re-replication, Hoechst nuclear intensity, 48 h; note: % of control where 0% means no effect; nearly all actives have a fitted effect of over 50% in size
# HT1080-NT tox: qHTS for induction of synthetic lethality in tumor cells producing 2HG: qHTS for the HT-1080-NT fibrosarcoma cell line; HT-1080-NT fibrosarcoma viability, CellTiter-Glo ATP luminescence, 48 h; Potency, µM (titrated, usually from 46.1 µM), for inactives: at the top dose activity, negative = less viability, hits mostly cytotoxic; 360,000 tested, 1.6% active; AID 686970, 2013;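 note: NT is the 2HG producing partner of a matched IDH1 knockdown line; 0% = DMSO-treated cells and -100% = media-only wells without cells; nearly all actives have a fitted effect of over 55% in size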
#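 Luminescent CellTiter-Glo readout after 48 hours of compound exposure at 37 degrees C defined viability of HT-1080-NT cells. Activity was normalized to DMSO wells and cell-free media wells; concentration-response curves were fitted and assigned curve classes.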
# An asterisk follows results filed as active; i = inactive; ? = inconclusive; . = no result shown; ! = repeats disagree; [ ] = dose if it differs, or a comment. Calls come from the whole dose curve; as a rule, active = well fitted curve in the direction sought with a large enough effect; inconclusive = small, poorly fitted or top-dose-only effect, or another doubt; inactive = no such curve, though single readings can be large; an effect the other way counts as inactive or inconclusive. Potency is the fitted concentration of half-maximal effect.
SMILES,SW480 rerep,KB-3-1 cytotox,HT1080 IDH1KD tx,KB-V1 cytotox,MCF10A rerep,HT1080-NT tox
CCC1=C(c2ccc(C)cc2)S(=O)(=O)N=C1N1CCC(C(=O)Nc2ccccc2C(=O)OC)CC1,.,i,.,?,.,.
CCc1ccc2oc(C(=O)Nc3cc(C)ccc3C)cc(=O)c2c1,.,i,.,i,.,.
Cc1nn(Cc2ccc(Cl)cc2)c(C)c1NC(=O)CCCn1nc(C)c([N+](=O)[O-])c1C,-55.1%,i,-3.3%,?,-0.3%,-1.0%
NC(=O)c1sc2nc3c(c(-c4cccs4)c2c1N)CCCCC3,?,i,-19.8%,i,12.6µM*,-6.4%
Cc1ccc2[nH]c(C(=O)N/N=C/c3ccccc3C(=O)O)c(-c3ccccc3)c2c1,?,i,-25.9%,i,?,?
COc1ccc(-c2coc3c(C(=O)NCc4ccc(OC)c(OC)c4)cccc23)c(C)c1,.,i,4.11µM*,?,.,?
COc1ccc(Cn2c(=O)[nH]c3cc(C(=O)N4CCN(Cc5ccccc5)CC4)ccc3c2=O)cc1,2.4%,?,?,20.6µM*,19.9%,-29.0%
CC(C)(C)S(=O)N1Cc2cc(C(=O)NCc3ccc(Oc4ccccc4)cc3)nc(-c3cccc(-c4cc5ccccc5o4)c3)c2[C@@H]1CCO (stereo not given in full),.,?,?,?,.,23.1µM*
Cc1cc(C(=O)N/N=C/c2ccc(OC(=O)c3ccccc3Br)cc2)n[nH]1,-3.1%,i,-13.4%,i,-0.2%,-17.5%
CCOC(=O)c1c(C)n(-c2ccc(C)cc2)c2ccc(O)c(CN(C)C)c12,?,i,16.4µM*,i,?,16.4µM*
CCCCc1c(C)c(C#N)c2[nH]c3ccccc3n2c1=O,-1.5%,?,-6.8%,?,18.4µM*,-4.9%
Cc1ccc(COc2ccc(/C=N/O)cc2)cc1,4.8%,i,3.4%,i,?,4.6%
COc1ccccc1/C=C/c1cnccn1,.,?,.,i,.,.
CC1=Nc2cc(C(=O)NCCCN3CCOCC3)ccc2Sc2c(C)ccc(C)c21,16.4µM*,?,20.6µM*,?,?,16.4µM*
Cc1ccccc1CNC(=O)C(=O)NCC(c1ccc2c(c1)OCO2)N1CCOCC1 (stereo not given),.,i,.,i,.,.
Cc1cc(N2CCC(C(=O)Nc3ccc(F)cc3F)CC2)n2nc(C)c(-c3ccc(Cl)cc3)c2n1,.,i,.,i,.,.
Cc1ccc(NC(=O)C(=O)NCC(c2cccnc2)N2CCN(C)CC2)cc1C (stereo not given),.,i,.,i,.,.
CCc1ccccc1N(CC)C(=O)C(=O)Nc1ccc2nc3n(c(=O)c2c1)CCCCC3,.,i,.,i,.,.
COc1ccccc1NC(=O)Cn1nc2c3cc(F)ccc3n(Cc3cccc(C)c3)cc-2c1=O,.,i,.,i,.,.
Cc1cc(NC(=O)CCCS(=O)(=O)c2nc(-c3cccs3)cc(C(F)(F)F)n2)no1,?,13µM*,5.8µM*,i,4.11µM*,5.8µM*
CCN(CC(=O)NC(C)C)Cc1nc2c(Br)cc(Br)cc2c(=O)[nH]1,-19.4%,i,-1.5%,9.2µM*,-4.6%,-29.1%
CCc1cccc(N2C(=O)N(Cc3c(F)cccc3Cl)c3ccccc3S2(=O)=O)c1,.,i,.,?,.,.
O=C(NCc1ccccc1)C1=C[C@@H](c2csc3ccccc23)C[C@@H](OCc2ccc(CO)cc2)O1,?,20.6µM*,-27.8%,20.6µM*,60.2%,-16.2%
CCc1cccc(C)c1NC(=O)c1cn2c3c(ccc(Cl)c3c1=O)OC(C)C2 (stereo not given),.,i,.,i,.,.
CCOC(=O)c1nnc(-c2ccccc2)nc1Oc1ccccc1Cl,3.1%,i,?,i,?,?
SMILES,SW480 rerep,KB-3-1 cytotox,HT1080 IDH1KD tx,KB-V1 cytotox,MCF10A rerep,HT1080-NT tox
CCN(CC)CCNC(=O)C(=O)Nc1ccc2c(c1)N(S(=O)(=O)c1cccs1)CCC2,5.17µM*,i,?,i,?,?
CCc1ccc(CN(C(=O)Nc2cccc(Cl)c2)c2ccccn2)cc1,.,i,.,i,.,.
CCN1CCN(C(=S)NC(=O)c2cc(OC)c(OC)c(OC)c2)CC1,-5.2%,i,5.0%,i,0.0%,4.1%
COc1ccccc1-c1cc(-c2ccccc2)nc(SC(C(N)=O)c2ccccc2)c1C#N (stereo not given),9.2µM*,i,?,?,?,?
CSc1ccc(CNC(=O)C2CCCN(S(=O)(=O)N(C)c3ccc(F)cc3)C2)cc1 (stereo not given),.,16.4µM*,.,i,.,.
CC(C)C(N)c1csc(Nc2ccc(C(=O)N(C)Cc3ccccc3)cn2)n1 (stereo not given),.,i,14.6µM*,i,.,14.6µM*
CCOc1ccc(OCc2cccc(C(=O)O)c2)cc1,-4.7%,i,7.94µM*,i,4.3%,7.94µM*
CC1=CC(C)(C)Nc2ccc(OC(=O)c3ccco3)cc21,18.4µM*,i,?,i,4.11µM*,2.82µM*
Cc1cccc(C)c1-n1c(C)cc(/C=N\Nc2ccc([N+](=O)[O-])cn2)c1C,?,i,-18.3%,i,5.17µM*,-4.1%
Cc1ccc(C(=O)Nc2nc(C(N)C(C)C)cs2)cc1 (stereo not given),.,i,3.3%,i,.,-21.8%
COc1ccc(NC(=O)CCC(=O)c2cccs2)cc1S(=O)(=O)Nc1ccc(Cl)cc1,-9.5%,?,0.82µM*,7.31µM*,-1.6%,-5.0%
O=C(c1ccc(Cl)c(Cl)c1)c1cc(-c2ccccn2)c(N2CCOCC2)s1,22.1%,i,-7.1%,4.11µM*,20.6µM*,-6.0%
CC(=O)N1CCCc2cc(S(=O)(=O)N3CCC(C(=O)NCCC(C)C)CC3)ccc21,.,i,.,i,.,.
C=CCc1ccccc1OCC(O)CN1CCOCC1 (stereo not given),11.6µM*,i,-1.2%,i,9.3%,1.8%
c1ccc(CCNc2nc(-c3ccncc3)nc3ccccc23)cc1,20.6µM*,?,4.11µM*,14.6µM*,?,?

# Compound activity as filed in PubChem BioAssay.
